This is an account of results in PubChem BioAssay (NCI).

“And” between values parts separate entries of the source, which are not always exact repeats. Equal entries are not always repeated. This is part of a sample that, as a whole, favours compounds with a hit. Of some 83,000 tested, about 20% had one in any assay.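 Single-concentration screen, 48 h exposure, 96-well plates. Endpoint: percent growth. Below 10 = active.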 The source made the active and inactive calls.

What all share (assay): NCI-60 one-dose screen, 48 h (100 = growth as untreated, 0 = no growth, -100 = all killed)
Holding throughout (conditions): 10 µM unless noted

Assay [1] concerns SK-MEL-2 melanoma.
In assay [2] the test system is EKVX NSCLC.
Assay [3] has as its system SN12C renal.
Assay [4] has as its system UO-31 renal.
In assay [5] the test system is ACHN renal.
The test system of assay [6] is CAKI-1 renal.
Assay [7] relates to A498 renal.
For assay [8], the system named is CCRF-CEM leukemia.
The subject of assay [9] is MOLT-4 leukemia.

`N#CSCc1ccc(Cl)c(CSC#N)c1`: the growth in [1] was 83.2% (inactive); in assay [2] it was 75.1% (inactive); in [3], 33.1% (inactive); in [4], 24.6% (inactive); in assay [5], 32.5% (inactive); in assay [6], 22.5% (inactive). In addition, the growth in assay [7] is 18% (inactive); in assay [8] it was 12% (inactive); in assay [9] it was 17.5% (inactive).
Turning to `COC(=O)c1nc(=S)[nH]c(C(=O)OC)c1C(=O)c1ccccn1`, the growth in [1] is 24.9% (inactive); in assay [2], 34.9% (inactive); in assay [3] it was 39.1% (inactive); in assay [4] it was 11.7% (inactive); in assay [5], 10.2% (inactive); in assay [6] it was 15% (inactive). Further, the growth in assay [7] was 145% (inactive); in assay [8] it was 10.7% (inactive); in [9], 2.29% (active).
Consider `Cc1cc(N)c2ccccc2[n+]1CCCCCCCCCC[n+]1c(C)cc(N)c2ccccc21`, for which the growth was -23.7% (active) and -19.9% (active) in assay [1]; 13.4% (inactive) and 1.53% (active) in assay [2]; 5.16% (active) and 5.31% (active) in assay [3]; 19.2% (inactive) and 65.3% (inactive) in [4]; 30.9% (inactive) and 69.6% (inactive) in assay [6]; -7.94% (active) in assay [7]. The growth in [8] is 6.34% (active) and 22% (inactive); in assay [9], -43.9% (active) and 1.26% (active).
As for `Oc1ccc(/C=N/NC(=S)Nc2ccccc2)nc1`, the growth in [1] was 11.8% (inactive); in assay [2], 32.6% (inactive); in assay [3], 20.2% (inactive); in [4] it was -2.11% (active); in assay [6] it was 7.96% (active); in assay [8], 6.28% (active). The growth in assay [9] is -35.2% (active).
For `CCC(CCCN(CC)CCc1ccccc1)OC(=O)c1cc(OC)c(OC)c(OC)c1` (stereo unspecified), the growth in assay [1] was 95.6% (inactive); in assay [2], 83.8% (inactive); in assay [3] it was 90.2% (inactive); in [4], 69.8% (inactive); in assay [5] it was 82.8% (inactive); in assay [6], 89.7% (inactive). In addition, the growth in assay [7] was 60.2% (inactive); in assay [8], 98.6% (inactive); in [9], 87.1% (inactive).
Consider `O=C(O)C1C2CC3C(OC(=O)C31)C2Br` (stereo unspecified), for which the growth in assay [1] is 95.8% (inactive) and 105% (inactive); in [2] it was 106% (inactive) and 95.6% (inactive); in assay [3] it was 95.2% (inactive) and 103% (inactive); in [4] it was 91.4% (inactive) and 97.2% (inactive); in assay [5], 96% (inactive) and 100% (inactive); in assay [6] it was 102% (inactive) and 101% (inactive). The growth is 103% (inactive) and 64.4% (inactive) in assay [7]; 89.3% (inactive) and 107% (inactive) in assay [8]; 96.8% (inactive) and 106% (inactive) in [9].
For the compound `O=C1c2ccccc2C(=O)N1c1ccccc1`, the growth was 128% (inactive) in [1]; 93% (inactive) in assay [2]; 97.2% (inactive) in assay [3]; 89.1% (inactive) in assay [4]; 99.5% (inactive) in assay [5]; 81.3% (inactive) in assay [6]. For the same compound, the results for the growth in assay [7], in assay [8] and in assay [9] were 109% (inactive), 114% (inactive) and 103% (inactive), respectively.
With `Cc1c2ccccc2c(C)c2c1ccc1ccccc12`, the growth in assay [1] was 98.6% (inactive); in assay [2] it was 88.7% (inactive); in [3], 94.3% (inactive); in assay [4] it was 80.3% (inactive); in assay [6], 89% (inactive); in [7] it was 81.1% (inactive). Moreover, the growth is 88.9% (inactive) in assay [8] and 71.1% (inactive) in [9].
On to `CCCCCCCCCCCCCCCCN(CC)CC`, for which the growth is -79.9% (active) in [1]; -88.5% (active) in assay [2]; -83.5% (active) in assay [3]; -69.3% (active) in assay [4]; -81.9% (active) in assay [6]; 107% (inactive) in assay [7]. Besides, the growth is -13.4% (active) in assay [8] and -71.2% (active) in [9].
